Common to all, as to test: NCI-60 one-dose screen, 48 h (100 = growth as untreated, 0 = no growth, -100 = all killed)
One experiment relates to SK-MEL-2 melanoma. As to conditions: 10 µM unless noted.
The test system of a further experiment is EKVX NSCLC. As to conditions: 10 µM unless noted.
In the next experiment the test system is SN12C renal. The settings on record: 10 µM unless noted.
In another experiment the test system is UO-31 renal. The settings on record: 10 µM unless noted.
A further experiment has as its system TK-10 renal. The settings on record: 10 µM unless noted.
A further experiment deals with ACHN renal. The settings on record: 10 µM unless noted.
The next experiment concerns A498 renal. As to conditions: 10 µM.
The test system of the next experiment is HL-60(TB) leukemia. The settings on record: 10 µM unless noted.
The next experiment has as its system CCRF-CEM leukemia. As to conditions: 10 µM unless noted.

The structures appear in SMILES notation. The panel holds about 83,000 compounds, 20% with a hit somewhere; the sample as a whole holds those more often.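 Negative percent growth values reflect cell death: -40 means 40% of the cells present at the start died, and -100 means all died.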 A number with no mark means an inactive call. Active and inactive are the calls of the source. How the source made its calls: active means growth percent below 10; inactive means the rest.

In the case of `COc1ccc([As]=[As]c2ccc(OC)c(NCS(=O)(=O)O)c2)cc1NCS(=O)(=O)O` (stereo not given), the growth in the experiment on SK-MEL-2 melanoma was 23.9%; with EKVX NSCLC, 0.829% (active); in the experiment with SN12C renal, 12.4%; in the experiment on UO-31 renal, 25.7%; in the experiment with TK-10 renal, -16.2% (active); in the experiment with ACHN renal, 46.6%. Also, the growth with A498 renal is 20.9%; with HL-60(TB) leukemia, -7.43% (active); with CCRF-CEM leukemia, -13.9% (active).
Regarding `CC[C@H](C)[C@H](NC(=O)[C@H]1CCCCN1C)C(=O)N(C)[C@H](C[C@@H](O)c1nc(C(=O)N[C@@H](Cc2ccccc2)C[C@H](C)C(=O)O)cs1)C(C)C`, the growth is 41.3% in the experiment on SK-MEL-2 melanoma; 91.5% in the experiment on EKVX NSCLC; 90.5% in the experiment with SN12C renal; 84.1% in the experiment with UO-31 renal; 91.9% in the experiment with TK-10 renal; 106% with ACHN renal. Further, the growth is 76.2% with A498 renal, 8.99% (active) in the experiment on HL-60(TB) leukemia and 43.5% in the experiment on CCRF-CEM leukemia.
Regarding `O=C1NC(=O)C(=Cc2ccc(OCCCCC3CCCCC3)c(Cl)c2)C(=O)N1`, the growth in the experiment with SK-MEL-2 melanoma is 89.5%; in the experiment with EKVX NSCLC, 95.9%; in the experiment with SN12C renal it was 77.3%; with UO-31 renal, 81.2%; in the experiment on TK-10 renal it was 94.1%; in the experiment on ACHN renal, 104%. In addition, the results for the growth in the experiment on A498 renal and with CCRF-CEM leukemia were 82.7% and 90.1%, respectively.
For the compound `CC[C@H](NC(=O)[C@H]1CCCCN1C)C(=O)N(C)[C@H](C[C@@H](OC(C)=O)c1nc(C(=O)N[C@@H](Cc2ccccc2)C[C@H](C)C(=O)O)cs1)C(C)C`, the growth in the experiment on SK-MEL-2 melanoma was 36.8%; with EKVX NSCLC it was 40.6%; in the experiment with SN12C renal it was 17.1%; in the experiment on UO-31 renal it was 41.7%; with TK-10 renal, 69%; with ACHN renal, 34.4%. For the same compound, the growth is -8.18% (active) in the experiment with A498 renal, -21.5% (active) with HL-60(TB) leukemia and 1.98% (active) in the experiment with CCRF-CEM leukemia.
For `COc1ccc2c(c1)c(-c1nc(-c3cn(C)c4ncccc34)cs1)cn2CCCCN1CCCCC1`, the growth with SK-MEL-2 melanoma was -31.5% (active); in the experiment with EKVX NSCLC, 55.4%; in the experiment with SN12C renal, -79.7% (active); with UO-31 renal, -89.4% (active); with TK-10 renal, -26.8% (active); in the experiment on ACHN renal it was -95.2% (active). The growth in the experiment with A498 renal was 71.8%; in the experiment with HL-60(TB) leukemia, -64.9% (active); with CCRF-CEM leukemia, -50.5% (active).
Regarding `Nc1nc([Se])c2ncn(C3OC(CO)C(O)C3O)c2n1` (stereo not given), the growth was 104% in the experiment on SK-MEL-2 melanoma; 62.9% in the experiment with EKVX NSCLC; 94.7% with SN12C renal; 84.9% with UO-31 renal; 59.6% in the experiment with TK-10 renal; 84.3% in the experiment with ACHN renal. Also, the growth in the experiment on A498 renal was 95.3%; in the experiment on CCRF-CEM leukemia, 16.3%.
For the compound `CN1C(=O)C(=Cc2cn(CCCCCCn3c4ccccc4c(=O)c4ccccc43)c3ccccc23)C(=O)N(C)C1=O`, the growth with SK-MEL-2 melanoma is 92.8%; in the experiment on EKVX NSCLC, 96.2%; in the experiment with SN12C renal it was 104%; in the experiment on UO-31 renal, 65.6%; in the experiment with TK-10 renal, 111%; in the experiment with ACHN renal, 92.9%. Further, the growth with A498 renal was 110%; in the experiment on CCRF-CEM leukemia it was 109%.
As for `Cn1cc(-c2csc(-c3cn(CCCCN4CCCCC4)c4ccc(F)cc34)n2)c2cccnc21`, the growth is 97.4% in the experiment on SK-MEL-2 melanoma; 89% with EKVX NSCLC; 75.7% in the experiment on SN12C renal; 20.6% with UO-31 renal; 106% in the experiment on TK-10 renal; 54.6% in the experiment on ACHN renal. In addition, the growth is 81.5% in the experiment with A498 renal, -0.887% (active) in the experiment on HL-60(TB) leukemia and -60.5% (active) in the experiment with CCRF-CEM leukemia.
For `CC1=C(CCCOC(=O)[C@H](N)CC(C)C)C2=C(C)C3(CC3)[C@@](C)(O)C(=O)C2=C1`, the growth is -15.6% (active) in the experiment with SK-MEL-2 melanoma; 35.2% in the experiment with EKVX NSCLC; 29.3% in the experiment on SN12C renal; -42.1% (active) in the experiment with UO-31 renal; -19% (active) in the experiment with TK-10 renal; -43% (active) in the experiment with ACHN renal. Moreover, the growth in the experiment on A498 renal is -74.2% (active); in the experiment on HL-60(TB) leukemia, 52.3%; with CCRF-CEM leukemia, 80%.
Regarding `[Au+].[N-]=C=O.c1ccc(CN2[CH-]N(Cc3ccccc3)C(c3ccccc3)=C2c2ccccc2)cc1`, the growth with SK-MEL-2 melanoma was 84.5%; in the experiment on EKVX NSCLC it was 86.7%; with SN12C renal, 74%; in the experiment on UO-31 renal, 74.5%; in the experiment on TK-10 renal, 104%; in the experiment on ACHN renal, 93.2%. For the same compound, the values for the growth with A498 renal and in the experiment with CCRF-CEM leukemia were 112% and 66.8%, respectively.
For the compound `COc1ccc2c(c1)c(-c1nc(-c3c[nH]c4ncccc34)cs1)cn2CCN1CCOCC1`, the growth with SK-MEL-2 melanoma is 61.3%; in the experiment with EKVX NSCLC, 37.1%; with SN12C renal, 43.6%; with UO-31 renal, 15.4%; in the experiment with TK-10 renal it was 42.3%; in the experiment on ACHN renal, 36.5%. Also, the values for the growth with A498 renal, in the experiment on HL-60(TB) leukemia and in the experiment on CCRF-CEM leukemia were 71.7%, 61% and 41.6%, respectively.
As to `COC(=O)[C@@H](C)C[C@H](Cc1ccccc1)NC(=O)c1csc([C@@H](C[C@H](C(C)C)N(C)C(=O)[C@@H](NC(=O)[C@H]2CCCCN2C)C(C(F)(F)F)C(F)(F)F)OC(C)=O)n1`, the growth in the experiment with SK-MEL-2 melanoma was 34.5%; with EKVX NSCLC, 40.4%; in the experiment on SN12C renal, 28.3%; in the experiment on UO-31 renal, 33.1%; in the experiment on TK-10 renal, 28.5%; with ACHN renal, 28.2%. In addition, the growth was -4.49% (active) in the experiment with A498 renal, -33.7% (active) in the experiment with HL-60(TB) leukemia and 4.93% (active) with CCRF-CEM leukemia.
Regarding `O=P(N1CC1)(N1CC1)N1CCc2ccccc21`, the growth in the experiment with SK-MEL-2 melanoma was 121%; in the experiment with EKVX NSCLC, 119%; in the experiment on SN12C renal it was 92.4%; in the experiment on UO-31 renal, 92.2%; in the experiment with TK-10 renal it was 110%; with ACHN renal it was 108%. For the same compound, the growth in the experiment with A498 renal was 106%; with CCRF-CEM leukemia, 104%.
Take `N#C[Se]CCN1C(=O)c2ccccc2C1=O`: the growth was 43.7% with SK-MEL-2 melanoma; 33.8% in the experiment on EKVX NSCLC; 64.4% in the experiment on SN12C renal; 15.9% in the experiment with UO-31 renal; 15.3% with TK-10 renal; 63.2% in the experiment with ACHN renal. Besides, the figures for the growth in the experiment with A498 renal and with CCRF-CEM leukemia were -12.5% (active) and 21.1%, respectively.

The values above are taken from PubChem BioAssay (NCI).
